Compounds with a hit are over-represented: about 12% of the library has one in this group of screens.
HCV inh = qHTS Assay for Inhibitors of Hepatitis C Virus (HCV). Huh7.5.1 HCVcc-Cre infection, luciferase reporter, 44 h. Potency, µM (series often up to 41.8 µM), hits mostly inhibitors. 3.4% of 340,000 active. AID 651820, 2012
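Infectious HCVcc-Cre (~0.5 moi) was added to cells just after compound, with cells seeded 4 h earlier at 1,000 per well. Luciferase activity after 44 h culture reported infection; substrate was incubated 15 min at room temperature before reading.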
SARS PLP yeast = qHTS of Yeast-based Assay for SARS-CoV PLP; AID 485353, 2010; S. cerevisiae expressing SARS-CoV PLpro, growth rescue; 0.19% of 330,000 active; Potency, µM (doses to about 32.9 µM), hits mostly activators; calls by dose curve; also: nearly all actives have a fitted effect of over 55% in size
Pf growth 96h = Primary qHTS for delayed death inhibitors of the malarial parasite plastid, 96 hour incubation; P. falciparum luciferase reporter growth, 96 h; Potency, µM (top dose mostly 28.7 µM), hits mostly inhibitors; 6.9% of 320,000 active; AID 504834, 2011
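Luminescence readout: decreased luciferase signal marks inhibited growth of reporter-expressing P. falciparum in infected red cells (2% hematocrit, 0.05% parasitemia final), exposed to compound two generations (96 h, 37 C, 5% CO2).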
AMA1 RON2 block = qHTS for Inhibitors of AMA1-RON; Towards Development of Antimalarial Drug Lead: Primary Screen; Potency, µM (titrated, usually from 58.2 µM), most hits filed as inhibitors; AlphaScreen AMA1-biotinylated RON2 peptide binding; AID 720542, 2013; 0.2% of 360,000 active; Plasmodium falciparum AMA1 (3D7) - RON2 peptide interaction; also: nearly all actives have a fitted effect of over 45% in size
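AMA1 (3D7) with his tag at 25 nM final met compounds first, then biotinylated RON2 peptide at 25 nM; detection used donor plus acceptor beads, 10 µg/mL apiece, read by AlphaScreen after 30 min at room temperature.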
Pf growth 48h = Primary qHTS for delayed death inhibitors of the malarial parasite plastid, 48 hour incubation. P. falciparum luciferase growth in erythrocytes, 48 h. Potency, µM (top dose mostly 28.7 µM), most hits filed as inhibitors. 5.9% of 310,000 active
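Read-out is firefly luciferase luminescence from an integrated reporter in P. falciparum, so falling signal marks reduced parasite growth. Infected erythrocytes were at 2% hematocrit and 0.1% parasitemia (final) in Albumax-supplemented RPMI 1640.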
NS1 function inh = qHTS Assay for Inhibitors of Influenza NS1 Protein Function; 0.4% of 270,000 active; AID 2326, 2010; Potency, µM (highest dose often 46.1 µM); calls by dose curve; also: actives are rising curves; nearly all actives have a fitted effect of over 50% in size
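OD600 was taken as the measure of yeast growth restored by compound in an NS1-expressing S. cerevisiae strain. Cells had been washed out of glucose medium and diluted 1:100 into galactose -URA medium, pH 6.0.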
Of the large screens only hits and unclear results are named; the others gave an inactive call. Unless noted, calls follow the shape of the dose curve; as a rule, active = well fitted curve in the direction sought with a large enough effect; inconclusive = small, poorly fitted or top-dose-only effect, or another doubt; inactive = no such curve, though single readings can be large; an effect the other way counts as inactive or inconclusive.

O=C(Nc1ccc2c(c1)OCCO2)C(CCc1ccccc1)N1CCC(Cc2ccccc2)CC1 (stereo unspecified)	none (no result: HCV inh, SARS PLP yeast, Pf growth 96h, Pf growth 48h, NS1 function inh)
CCOC(=O)C1(C(=O)OCC)NC(=O)CC1C(C)C (stereo unspecified)	none (no result: SARS PLP yeast, Pf growth 96h, Pf growth 48h, NS1 function inh)
NS(=O)(=O)c1ccc(CCNC(=O)CNCCc2ccccc2)cc1	AMA1 RON2 block 40µM
O=C(C1CCCO1)N1CCN(c2c3c(nc4cc(-c5ccc(F)cc5)nn24)CCC3)CC1 (stereo unspecified)	Pf growth 96h inconclusive, Pf growth 48h inconclusive
COc1cccc(C(=O)N2CCCC(c3nc(-c4cccs4)no3)C2)c1 (stereo unspecified)	Pf growth 96h 9.3µM, NS1 function inh inconclusive
COc1ccc(C(c2nnnn2Cc2ccccc2)N2CCN(c3nc4ccccc4s3)CC2)cc1OC (stereo unspecified)	HCV inh inconclusive, AMA1 RON2 block inconclusive, Pf growth 48h 10µM
COCCc1nc2ccc(C(=O)N(C)Cc3cccc(-n4nc(C)cc4C)c3)cc2o1	Pf growth 96h inconclusive (no result: HCV inh)
CC(C)CC(=O)N1CCN(c2ccc(NC(=O)c3ccco3)cc2)CC1	Pf growth 96h 9.3µM, Pf growth 48h inconclusive (no result: HCV inh)
COCc1cn(CC(C)n2c(=O)c3ccccc3n2Cc2cc(C(C)C)no2)nn1 (stereo unspecified)	none (no result: HCV inh, SARS PLP yeast, Pf growth 96h, Pf growth 48h, NS1 function inh)
Cc1ccc2ccccc2c1NC(=O)CNCc1ccccc1	none (no result: HCV inh, SARS PLP yeast, Pf growth 96h, Pf growth 48h, NS1 function inh)
CCOC(=O)Cn1c(S(=O)(=O)Cc2ccccc2Cl)nc(-c2ccccc2)c1-c1ccccc1	Pf growth 96h 2.6µM, Pf growth 48h 9.3µM, NS1 function inh inconclusive
CCOC(=O)Cn1c(=O)c2c(nc3n2CCCCN3c2ccc(OCC)cc2)n(C)c1=O	none (no result: SARS PLP yeast, Pf growth 96h, Pf growth 48h)
Clc1cccc(-c2nnc(SCc3nc4ccccc4[nH]3)n2Cc2ccco2)c1	Pf growth 48h inconclusive
O=C(N/N=C/c1ccc([N+](=O)[O-])o1)c1ccc2c(c1)OCO2	HCV inh inconclusive, Pf growth 96h inconclusive, Pf growth 48h inconclusive
O=C(Nc1ccc(NC(=O)c2cccs2)cc1Cl)c1ccco1	none (no result: NS1 function inh)
CC(Cc1ccccc1)NCc1ccccc1O (stereo unspecified)	Pf growth 96h inconclusive, Pf growth 48h inconclusive (no result: NS1 function inh)
N#Cc1c(NC(=S)NC(=O)c2ccccc2)sc2c1CCN(CCc1ccccc1)C2	Pf growth 96h 2.6µM, Pf growth 48h 4.1µM, NS1 function inh inconclusive (no result: AMA1 RON2 block)
CCOc1cc2c(cc1OCC)-n1cccc1C(c1ccc(OC(F)F)cc1)NC2 (stereo unspecified)	HCV inh inconclusive, Pf growth 48h 13µM
O=C(c1ccccc1)N1N=C(c2ccccc2)CC1c1ccccc1[N+](=O)[O-] (stereo unspecified)	Pf growth 96h 1.7µM, Pf growth 48h inconclusive
CCC(C)NC(=O)CSc1nc2ccccc2c(=O)n1Cc1ccc(OC)cc1 (stereo unspecified)	Pf growth 96h 1.65µM (no result: Pf growth 48h)
COc1cc2c(C(=O)Nc3ccccc3F)cn(C)c(=O)c2cc1OC	Pf growth 96h 8.28µM
CCOc1cc(CNc2ccc3c(c2)OCCO3)cc(Br)c1OC	HCV inh 0.79µM, Pf growth 96h inconclusive, AMA1 RON2 block inconclusive (no result: Pf growth 48h)
Cc1ccc(C(C)C)c(OCC(=O)Nc2ccccc2N2CCN(C)CC2)c1	HCV inh inconclusive, Pf growth 48h 6.57µM
CCOC(=O)C1CCCN(Cc2nc(CC3CC3)no2)C1 (stereo unspecified)	none
COc1cc(/C=C/C(=O)c2ccc(NS(=O)(=O)c3ccc(C)cc3)cc2)ccc1OC(F)F	HCV inh 35µM, Pf growth 96h inconclusive, Pf growth 48h 15µM
COc1ccc(NC(=O)/C(=C\c2ccc(OC)c(OC)c2)NC(=O)c2ccco2)cc1	Pf growth 48h inconclusive
O=S(=O)(c1ccc2ccccc2c1)N1CCN(C(=S)Nc2ccc(F)c(Cl)c2)CC1	HCV inh inconclusive, Pf growth 96h 0.33µM, Pf growth 48h 1µM
O=C(NCC(O)c1ccc2ccccc2c1)c1c(F)cccc1F (stereo unspecified)	none
COc1ccc(N2CCC(CNC(=O)Nc3ccc(C)c(C)c3)C2)cc1 (stereo unspecified)	NS1 function inh inconclusive
COc1ccc(N2CCN(S(=O)(=O)c3c(C)n(C)c(=O)n(C)c3=O)CC2)cc1	none (no result: HCV inh)
COc1ncccc1C(=O)NC1CCCc2c1cnn2-c1cc(C)cc(C)c1 (stereo unspecified)	none
CC1=C(C(=O)OC2CCCC2)C(c2ccc(C)o2)C2=C(CC(c3cccs3)CC2=O)N1 (stereo unspecified)	HCV inh inconclusive, Pf growth 48h 9.3µM
CC1(c2ccccc2)NC(=O)N(CC(=O)Nc2ccc(N3CCOCC3)cc2)C1=O (stereo unspecified)	none (no result: Pf growth 96h, Pf growth 48h, NS1 function inh)
OCCC1CN(C2CCC2)CCN1Cc1ccc(F)c(F)c1 (stereo unspecified)	SARS PLP yeast inconclusive, Pf growth 96h 11.7µM
O=C(NNC(=O)c1ccccc1-n1cccc1)c1cncc(Br)c1	none (no result: Pf growth 96h, Pf growth 48h, NS1 function inh)
CCOc1ccccc1Oc1cn[nH]c1-c1ccc(O)cc1O	HCV inh inconclusive, Pf growth 96h 9.3µM, Pf growth 48h 8.3µM
CC(C)(C)NC(=O)C(c1ccc(O)cc1)N(C(=O)CCC(=O)Nc1nccs1)c1ccc(F)cc1 (stereo unspecified)	Pf growth 96h 10µM, Pf growth 48h inconclusive
CC(=O)Nc1ccc(/C(C)=N/NS(=O)(=O)c2ccccc2)cc1	none
CC(C)(C)c1ccc2c(c1)OC(C(=O)N/N=C\c1ccncc1)CO2 (stereo unspecified)	none
COc1cc(-c2cc(-c3ccccc3)nc(SCC(=O)Nc3nccs3)c2C#N)cc(OC)c1OC	Pf growth 96h inconclusive, Pf growth 48h 1.2µM
Cc1nc2c(C)cccc2c2c1CCN2c1ccccc1F	HCV inh inconclusive, Pf growth 96h inconclusive, Pf growth 48h inconclusive
Cc1cc(C(=O)NC2CCCc3c2cnn3-c2ccc(C)c(C)c2)n(C)n1 (stereo unspecified)	HCV inh 8.9µM, Pf growth 96h inconclusive, Pf growth 48h inconclusive
CCCC(=O)N(c1ccc(OCC)cc1)S(=O)(=O)c1ccc2c3c(cccc13)C(=O)N2C	HCV inh inconclusive, Pf growth 96h inconclusive, Pf growth 48h inconclusive
COC(=O)[C@]1(Cc2ccccc2)N[C@H](c2ccc(-c3cc(C(C)=O)cs3)cc2)[C@@H]2C(=O)N(C)C(=O)[C@@H]21	HCV inh inconclusive, Pf growth 96h inconclusive, Pf growth 48h 9.3µM (no result: NS1 function inh)
CCN(CC(=O)Nc1sc2c(c1C#N)CCC(C)C2)Cc1nc2ccccc2c(=O)[nH]1 (stereo unspecified)	HCV inh inconclusive, Pf growth 96h inconclusive, Pf growth 48h inconclusive (no result: NS1 function inh)
CCCCNC(=O)Cn1c(=O)oc2cc(S(=O)(=O)N3CC(C)CC(C)C3)ccc21 (stereo unspecified)	Pf growth 96h 6.57µM (no result: Pf growth 48h)
Cc1cc(C)n(/N=C/c2ccccc2)c(=O)c1C#N	Pf growth 48h inconclusive
Cc1ccc(NC(=O)COc2cccc(C)c2C)cc1S(=O)(=O)N1CCCCCC1	HCV inh 6.3µM, Pf growth 96h inconclusive, Pf growth 48h inconclusive (no result: NS1 function inh)
N#Cc1ccccc1OCC(=O)Nc1ccccc1C(=O)NC1CC1	HCV inh inconclusive, Pf growth 96h inconclusive (no result: NS1 function inh)
CN1C[C@@H]2[C@@H]3C(=O)N(Cc4ccccc4)C(=O)[C@@H]3[C@](Cc3ccccc3)(C1=O)N2C(=O)c1ccc(Br)cc1	none (no result: SARS PLP yeast, Pf growth 96h, Pf growth 48h, NS1 function inh)
CC(C)(C)c1nc(CN2CCOCC2)cc(CN2CCOCC2)c1O	Pf growth 96h inconclusive, AMA1 RON2 block inconclusive (no result: Pf growth 48h)
